In PubChem BioAssay (EPA / NIEHS):
Records with an inconclusive call do not appear. Activity calls are given as the source filed them. How the source made its calls, unless noted: active means hit-call score of the fitted dose curve at least 0.9, where 1 is the maximum; inconclusive means response in the unintended direction; inactive means score below 0.9.

Columns and labels:
[1] = target: Glucocorticoid receptor (Homo sapiens) (UniProt P04150); experiment: ATG_GR_TRANS: Attagene TRANS-FACTORIAL HepG2 Assay for human Glucocorticoid Receptor (GR) (AID 2282978); settings: HepG2 Attagene TRANS GR reporter, mRNA transcription;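 further: activators score as hits since higher reporter transcript over DMSO is fitted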
Chain of Glucocorticoid receptor (Homo sapiens) (P04150 whole entry, looked up, the tested form may be a part): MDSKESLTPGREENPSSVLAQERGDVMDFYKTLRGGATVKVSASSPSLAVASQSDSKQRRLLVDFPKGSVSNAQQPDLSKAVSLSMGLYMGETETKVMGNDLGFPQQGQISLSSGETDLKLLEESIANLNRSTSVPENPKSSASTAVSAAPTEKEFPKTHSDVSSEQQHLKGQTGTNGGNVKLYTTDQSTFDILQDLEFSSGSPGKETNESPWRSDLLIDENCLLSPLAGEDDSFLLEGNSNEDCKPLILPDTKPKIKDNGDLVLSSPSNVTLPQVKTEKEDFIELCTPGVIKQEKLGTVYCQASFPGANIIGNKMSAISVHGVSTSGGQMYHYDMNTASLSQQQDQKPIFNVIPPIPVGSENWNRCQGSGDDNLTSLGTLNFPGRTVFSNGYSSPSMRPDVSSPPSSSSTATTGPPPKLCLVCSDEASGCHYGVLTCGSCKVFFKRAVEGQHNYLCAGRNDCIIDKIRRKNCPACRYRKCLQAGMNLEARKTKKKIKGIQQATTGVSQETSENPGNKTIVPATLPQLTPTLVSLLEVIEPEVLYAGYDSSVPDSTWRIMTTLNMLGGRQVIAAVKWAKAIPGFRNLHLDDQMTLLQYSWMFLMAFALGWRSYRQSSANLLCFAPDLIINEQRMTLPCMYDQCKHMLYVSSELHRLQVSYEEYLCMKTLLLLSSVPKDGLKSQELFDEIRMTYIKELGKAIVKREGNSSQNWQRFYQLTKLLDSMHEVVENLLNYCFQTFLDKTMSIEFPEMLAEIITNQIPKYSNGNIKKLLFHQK
Outline: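 Transiently transfected HepG2 cells express chimeric NR-GAL4 proteins acting on GAL4-UAS reporter units. Compounds are applied for 24 h. mRNA induction over DMSO is measured by capillary electrophoresis.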

[2] = target: Bile acid receptor (Homo sapiens) (UniProt Q96RI1); experiment: ATG_FXR_TRANS: Attagene TRANS-FACTORIAL HepG2 Assay for Farnesoid X Receptor (FXR) (AID 2282979); settings: HepG2 Attagene TRANS FXR-GAL4 reporter transcription;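 further: hits raise reporter mRNA above DMSO so AC50 marks FXR activation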
Chain of Bile acid receptor (Homo sapiens) (Q96RI1 whole entry, looked up, the tested form may be a part): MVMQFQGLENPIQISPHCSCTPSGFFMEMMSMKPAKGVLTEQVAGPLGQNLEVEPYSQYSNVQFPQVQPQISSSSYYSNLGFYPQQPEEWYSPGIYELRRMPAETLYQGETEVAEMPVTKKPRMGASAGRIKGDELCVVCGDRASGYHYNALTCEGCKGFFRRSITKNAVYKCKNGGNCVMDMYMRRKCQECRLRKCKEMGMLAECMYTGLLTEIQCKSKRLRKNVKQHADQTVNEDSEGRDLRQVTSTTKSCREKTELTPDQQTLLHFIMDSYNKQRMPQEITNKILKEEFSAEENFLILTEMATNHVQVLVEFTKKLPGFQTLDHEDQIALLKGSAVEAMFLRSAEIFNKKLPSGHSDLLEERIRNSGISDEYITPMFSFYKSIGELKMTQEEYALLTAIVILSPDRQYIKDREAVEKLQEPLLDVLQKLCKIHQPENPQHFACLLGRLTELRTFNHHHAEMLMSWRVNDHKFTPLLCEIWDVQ
Outline: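 HepG2 cells transiently transfected with reporter constructs in which a chimeric FXR-GAL4 protein drives a GAL4-UAS reporter; 24 h compound exposure. Reporter mRNA measured by RT-PCR, FAM labelling, HpaI digestion and capillary electrophoresis; gain-of-signal versus DMSO.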

[3] = target: Hepatocyte nuclear factor 4-alpha (Homo sapiens) (UniProt P41235); experiment: ATG_HNF4a_TRANS: Attagene TRANS-FACTORIAL HepG2 Assay for human Hepatocyte Nuclear Factor 4 alpha (HNF4a) (AID 2282982); settings: HepG2 HNF4a transactivation reporter, mRNA readout
Chain of Hepatocyte nuclear factor 4-alpha (Homo sapiens) (P41235 whole entry, looked up, the tested form may be a part): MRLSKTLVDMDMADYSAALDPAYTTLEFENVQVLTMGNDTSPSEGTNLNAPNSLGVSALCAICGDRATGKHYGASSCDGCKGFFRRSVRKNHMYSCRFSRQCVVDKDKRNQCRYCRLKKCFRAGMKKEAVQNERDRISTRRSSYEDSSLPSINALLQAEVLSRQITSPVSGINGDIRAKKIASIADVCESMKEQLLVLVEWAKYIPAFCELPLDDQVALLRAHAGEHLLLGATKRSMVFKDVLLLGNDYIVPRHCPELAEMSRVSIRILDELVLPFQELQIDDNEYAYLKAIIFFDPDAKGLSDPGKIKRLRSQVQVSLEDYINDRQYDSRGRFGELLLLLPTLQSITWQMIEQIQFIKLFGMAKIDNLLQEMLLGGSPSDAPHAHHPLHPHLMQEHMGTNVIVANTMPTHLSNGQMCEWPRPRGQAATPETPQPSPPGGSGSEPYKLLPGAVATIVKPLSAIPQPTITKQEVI
Outline: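 HepG2 cells transiently transfected with multiplexed GAL4-UAS reporter units responsive to chimeric NR-GAL4 proteins; compound exposure 24 h. Reporter mRNA quantified by RT-PCR, 6-FAM labelling, HpaI digestion and capillary electrophoresis; gain of signal versus DMSO baseline.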

[4] = ATG_M_32_TRANS: Attagene TRANS-FACTORIAL HepG2 Assay for M32 Transcription Factor (Internal Marker) (AID 2282984); settings: HepG2 Attagene TRANS M32 internal marker reporter
Outline: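 HepG2 cells transiently transfected with multiple GAL4-UAS reporter transcription units, dosed for 24 hours; reporter mRNA quantified by RT-PCR, 6-FAM primer extension, HpaI digestion and capillary electrophoresis. Gain-of-signal fitted versus DMSO baseline; internal background-control marker.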

[5] = target: Nuclear respiratory factor 1 (Homo sapiens) (UniProt Q16656); experiment: ATG_NRF1_CIS: Attagene CIS-FACTORIAL HepG2 Assay for human Nuclear Respiratory Factor 1 (NRF1) Orphan Gene (AID 2282987; active means hit-call score of the fitted dose curve at least 0.9, where 1 is the maximum; inactive means score below 0.9); settings: HepG2 NRF1 cis-element reporter, Attagene multiplex; actives raise or lower the signal
Chain of Nuclear respiratory factor 1 (Homo sapiens) (Q16656 whole entry, looked up): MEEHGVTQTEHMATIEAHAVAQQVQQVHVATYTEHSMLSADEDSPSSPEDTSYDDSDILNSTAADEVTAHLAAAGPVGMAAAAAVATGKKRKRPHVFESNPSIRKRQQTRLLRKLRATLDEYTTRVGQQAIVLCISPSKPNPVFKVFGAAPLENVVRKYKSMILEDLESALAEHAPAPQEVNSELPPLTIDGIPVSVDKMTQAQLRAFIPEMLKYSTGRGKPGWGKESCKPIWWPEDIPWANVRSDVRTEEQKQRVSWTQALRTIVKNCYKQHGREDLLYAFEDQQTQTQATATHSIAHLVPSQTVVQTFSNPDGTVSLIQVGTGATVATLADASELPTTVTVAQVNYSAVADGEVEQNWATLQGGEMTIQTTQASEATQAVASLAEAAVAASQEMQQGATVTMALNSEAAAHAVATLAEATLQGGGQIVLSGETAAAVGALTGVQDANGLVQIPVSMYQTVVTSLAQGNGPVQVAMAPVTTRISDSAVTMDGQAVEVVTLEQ
Outline: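 Reporter mRNA induction or loss in HepG2 cells after 24 h dosing; cis-regulated reporter constructs report endogenous transcription-factor activity. Quantified by RT-PCR/capillary electrophoresis fluorescence, DMSO-referenced.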

[6] = target: Oxysterols receptor LXR-alpha (Homo sapiens) (UniProt Q13133); experiment: ATG_LXRa_TRANS: Attagene TRANS-FACTORIAL HepG2 Assay for human Liver X Receptor alpha (LXRa) (AID 2282980); settings: HepG2 Attagene TRANS reporter, LXRa transactivation
Chain of Oxysterols receptor LXR-alpha (Homo sapiens) (Q13133 whole entry, looked up, the tested form may be a part): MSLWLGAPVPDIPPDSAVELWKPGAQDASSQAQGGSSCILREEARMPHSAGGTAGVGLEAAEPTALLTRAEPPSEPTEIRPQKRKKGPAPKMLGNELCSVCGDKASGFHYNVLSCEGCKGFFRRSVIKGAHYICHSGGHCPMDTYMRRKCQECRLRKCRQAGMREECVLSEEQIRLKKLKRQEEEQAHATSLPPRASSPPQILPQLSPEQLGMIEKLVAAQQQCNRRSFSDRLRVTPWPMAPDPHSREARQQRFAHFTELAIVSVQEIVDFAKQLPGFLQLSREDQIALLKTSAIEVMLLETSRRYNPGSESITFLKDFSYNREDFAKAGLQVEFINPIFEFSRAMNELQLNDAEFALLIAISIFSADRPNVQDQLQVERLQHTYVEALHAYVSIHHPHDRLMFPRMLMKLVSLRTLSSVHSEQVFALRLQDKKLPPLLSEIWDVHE
Outline: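 HepG2 cells were transiently transfected with multiplexed reporter units driven by chimeric LXRa–GAL4 fusion proteins, then dosed for 24 h. Reporter mRNA was quantified by RT-PCR, fluorescent labelling and capillary electrophoresis; gain of signal fitted against DMSO baseline.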

[7] = target: Oxysterols receptor LXR-beta (Homo sapiens) (UniProt P55055); experiment: ATG_LXRb_TRANS: Attagene TRANS-FACTORIAL HepG2 Assay for human Liver X Receptor beta (LXRb) (AID 2282981); settings: HepG2 Attagene TRANS GAL4-LXRb reporter, mRNA
Chain of Oxysterols receptor LXR-beta (Homo sapiens) (P55055 whole entry, looked up, the tested form may be a part): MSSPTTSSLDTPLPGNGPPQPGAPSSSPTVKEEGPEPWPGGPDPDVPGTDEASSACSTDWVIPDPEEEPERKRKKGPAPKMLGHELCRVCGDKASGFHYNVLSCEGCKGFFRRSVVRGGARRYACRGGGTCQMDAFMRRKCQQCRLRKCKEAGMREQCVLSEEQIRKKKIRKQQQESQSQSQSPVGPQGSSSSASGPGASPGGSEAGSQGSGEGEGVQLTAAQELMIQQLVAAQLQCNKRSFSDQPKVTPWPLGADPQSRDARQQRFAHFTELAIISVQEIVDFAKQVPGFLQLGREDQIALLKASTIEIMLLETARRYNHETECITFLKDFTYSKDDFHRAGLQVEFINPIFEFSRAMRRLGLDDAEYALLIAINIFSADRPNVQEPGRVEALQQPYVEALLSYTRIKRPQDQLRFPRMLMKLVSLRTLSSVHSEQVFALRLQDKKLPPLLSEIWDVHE
Outline: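 HepG2 cells transiently transfected with multiple reporter transcription units carrying chimeric NR-Gal4 proteins acting on GAL4-UAS reporters; compound exposure 24 h. Reporter mRNA quantified by RT-PCR, 6-FAM labelling, HpaI digestion and capillary electrophoresis; gain of signal versus DMSO.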

[8] = ATG_M_06_TRANS: Attagene TRANS-FACTORIAL HepG2 Assay for M06 Transcription Factor (Internal Marker) (AID 2282983); settings: HepG2 Attagene TRANS M06 internal marker reporter;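 further: reporter transcript level by RT-PCR then capillary electrophoresis fluorescence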
Outline: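 HepG2 cells transiently transfected with multiplexed GAL4-UAS reporter transcription units; after 24 h compound exposure, reporter mRNA measured by RT-PCR, FAM-labelled primer extension, HpaI digestion and capillary electrophoresis. Gain-of-signal fitted versus DMSO baseline; background control readout.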

[9] = target: Nuclear receptor subfamily 4 group A member 2 (Homo sapiens) (UniProt P43354); experiment: ATG_NURR1_TRANS: Attagene TRANS-FACTORIAL HepG2 Assay for human Nuclear Receptor Related Protein 1 (NURR1) (AID 2282985); settings: HepG2 Attagene TRANS reporter, mRNA readout
Chain of Nuclear receptor subfamily 4 group A member 2 (Homo sapiens) (P43354 whole entry, looked up, the tested form may be a part): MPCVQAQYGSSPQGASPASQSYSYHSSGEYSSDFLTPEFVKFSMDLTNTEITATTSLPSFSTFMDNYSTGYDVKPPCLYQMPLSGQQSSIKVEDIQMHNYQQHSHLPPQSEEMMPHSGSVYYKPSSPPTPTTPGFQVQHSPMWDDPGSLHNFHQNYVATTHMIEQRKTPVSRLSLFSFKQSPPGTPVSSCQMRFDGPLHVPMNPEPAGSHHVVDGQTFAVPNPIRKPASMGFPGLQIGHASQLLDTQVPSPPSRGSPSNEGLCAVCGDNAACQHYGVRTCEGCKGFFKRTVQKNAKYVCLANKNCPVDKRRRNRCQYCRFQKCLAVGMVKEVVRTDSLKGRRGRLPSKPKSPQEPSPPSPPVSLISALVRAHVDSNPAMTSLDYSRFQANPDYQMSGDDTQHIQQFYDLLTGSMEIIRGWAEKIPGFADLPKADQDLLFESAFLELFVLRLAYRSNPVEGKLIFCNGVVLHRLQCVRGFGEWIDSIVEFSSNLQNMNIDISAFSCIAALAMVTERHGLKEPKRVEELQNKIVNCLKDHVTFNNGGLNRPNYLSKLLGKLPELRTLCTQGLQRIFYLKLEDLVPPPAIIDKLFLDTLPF
Outline: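 HepG2 cells transiently transfected with GAL4-UAS reporter units and chimeric NR-Gal4 constructs; chemical exposure 24 h. Reporter mRNA quantified by RT-PCR, fluorescent labelling and capillary electrophoresis; gain of signal fitted relative to DMSO baseline.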

[10] = target: Transcriptional activator Myb (Homo sapiens) (UniProt P10242); experiment: ATG_Myb_CIS: Attagene CIS-FACTORIAL HepG2 Assay for human Myeloblastosis (Myb) Proto-Oncogene Transcription Factor (AID 2282986; active means hit-call score of the fitted dose curve at least 0.9, where 1 is the maximum; inactive means score below 0.9); settings: HepG2 Attagene CIS-FACTORIAL Myb reporter transcription; actives raise or lower the signal
Chain of Transcriptional activator Myb (Homo sapiens) (P10242 whole entry, looked up): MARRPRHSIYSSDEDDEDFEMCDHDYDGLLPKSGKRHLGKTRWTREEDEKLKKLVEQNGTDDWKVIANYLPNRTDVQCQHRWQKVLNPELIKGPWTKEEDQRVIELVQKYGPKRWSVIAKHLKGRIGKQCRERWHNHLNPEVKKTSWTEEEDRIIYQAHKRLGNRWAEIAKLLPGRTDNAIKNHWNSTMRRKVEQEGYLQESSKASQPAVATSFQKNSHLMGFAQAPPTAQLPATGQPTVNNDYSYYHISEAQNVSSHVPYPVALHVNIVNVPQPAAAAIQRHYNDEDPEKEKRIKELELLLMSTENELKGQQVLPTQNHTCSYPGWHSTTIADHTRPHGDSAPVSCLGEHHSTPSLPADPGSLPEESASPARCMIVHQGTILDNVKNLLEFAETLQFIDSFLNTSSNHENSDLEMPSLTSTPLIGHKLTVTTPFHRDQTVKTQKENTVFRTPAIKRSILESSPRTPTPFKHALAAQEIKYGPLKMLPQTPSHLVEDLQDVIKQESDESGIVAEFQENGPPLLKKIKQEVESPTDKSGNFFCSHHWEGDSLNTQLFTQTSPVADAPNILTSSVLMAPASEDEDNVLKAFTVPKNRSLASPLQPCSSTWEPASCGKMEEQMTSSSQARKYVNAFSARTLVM
Outline: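 Using HepG2 liver cells bearing transiently transfected cis-promoter reporter constructs, the assay measures induction or loss of reporter mRNA after 24 hours of dosing. Detection used fluorescently labeled RT-PCR products separated by capillary electrophoresis.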

Measured: AC50

c1ccc2c(c1)c1cccc3ccc4cccc2c4c31
inactive: [1] | [2] | [3] | [4] | [5]

CCC(=O)/C=C/C1C(C)=CCCC1(C)C (configuration not stated)
inactive: all assays above

CC(C)=CCC[C@H](C)CC=O
not listed: [3]
inactive: all other assays above

COC(=O)c1ccc(C)cc1
not listed: [9]
inactive: all other assays above

CCCCC/C=C/C=C/C=O
not listed: [3] | [7]
inactive: all other assays above

CC(=O)OCc1ccc2c(c1)OCO2
not listed: [3] | [6] | [7]
inactive: all other assays above

CCc1c(C)cc(N)c(CC)c1N
not listed: [6] | [7] | [8]
inactive: all other assays above

CC(CC(C)(C)C)CC(C)(C)CC(C)(C)C (configuration not stated)
not listed: [6] | [10]
inactive: all other assays above

Cc1ccc2sc3cccc(C)c3c2c1
inactive: [1] | [2] | [3] | [8] | [10] | [5]

BrC1CCC(Br)C(Br)CCC(Br)C(Br)CCC1Br (configuration not stated)
active: [5] 110 µM
not listed: [3] | [4] | [7]
inactive: all other assays above

Cc1cccc(C)c1C
inactive: [1] | [2] | [8] | [4] | [10] | [5]

COc1cc(C(C)(C)C)c(O)c(C(C)(C)C)c1
not listed: [3] | [4]
inactive: all other assays above

CC(C)=CCCC(C)CC=O (configuration not stated)
not listed: [6] | [7]
inactive: all other assays above

COc1cc2ncnc(Nc3cccc(Cl)c3)c2cc1OC
not listed: [6] | [9]
inactive: all other assays above

COc1c(Cl)c(Cl)c(Cl)c(Cl)c1Cl
inactive: [1] | [2] | [3] | [8] | [10] | [5]

CC(C)(N)CO
inactive: [1] | [2] | [7] | [8] | [5]

CC1(C)CCC(C)(C)c2cc(C(=O)Nc3ccc(C(=O)O)cc3)ccc21
inactive: [1] | [7] | [8] | [4] | [10]
active: [2] 13 µM | [5] 93.6 µM

O=C(Nc1ccccc1)c1cc([N+](=O)[O-])ccc1Cl
not listed: [3]
inactive: all other assays above

CCC(O)CO (configuration not stated)
not listed: [7] | [8] | [9]
inactive: all other assays above

CN(C)CCCN
not listed: [4] | [6] | [9]
inactive: all other assays above

CC(=O)O[C@]1(C(C)=O)CC[C@H]2[C@@H]3C[C@H](C)C4=CC(=O)CC[C@]4(C)[C@H]3CC[C@@]21C
active: [1] 0.354 µM | [9] 16.8 µM
not listed: [3] | [4]
inactive: all other assays above

C=CC(=O)OCCn1c(=O)n(CCOC(=O)C=C)c(=O)n(CCOC(=O)C=C)c1=O
not listed: [6] | [9]
inactive: all other assays above

CC(CCO)CCc1ccccc1 (configuration not stated)
inactive: [1] | [2] | [8] | [4] | [10] | [5]

CCCCNC(=O)NS(=O)(=O)c1ccc(C)cc1
inactive: [1] | [2] | [7] | [4] | [10] | [5]

CC1CCC(C(C)(C)O)CC1 (configuration not stated)
not listed: [6] | [8]
inactive: all other assays above

CC(C#N)(CCC(=O)O)N=NC(C)(C#N)CCC(=O)O (configuration not stated)
inactive: [1] | [2] | [7] | [8] | [10] | [5]

CCCC(=O)c1cc(O)c(O)cc1O
not listed: [3] | [4]
inactive: all other assays above

CCCCCCCCCCCCSC
not listed: [9]
inactive: all other assays above

NC(=O)c1ccccc1Cl
inactive: [1] | [2] | [6] | [4] | [10] | [5]
